Screening results (PubChem BioAssay)
In the library only some 2.8% were active in any assay of this set; here they are far more common.
POLH inh – DNA polymerase eta (human) inhibition. recombinant Pol eta, fluorescent DNA replication assay. Potency, µM (top dose mostly 114 µM), most hits filed as inhibitors. actives 1.2% (n = 390,000). AID 588591
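Pol eta (10 nM) was preincubated with compounds for 15 min at room temperature, after which fluorescent replication substrate (50 nM final) was added to start the reaction. Fluorescence was read kinetically at 0 and 10 min.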
Pol iota inh – blocks human DNA polymerase iota activity | Q9UNA4 | Pol iota fluorescent replication assay, 10 min | Potency, µM (highest dose often 115 µM), actives largely listed as inhibitors | actives 1% (n = 390,000) | AID 588590
Target sequence (Q9UNA4 whole entry, looked up): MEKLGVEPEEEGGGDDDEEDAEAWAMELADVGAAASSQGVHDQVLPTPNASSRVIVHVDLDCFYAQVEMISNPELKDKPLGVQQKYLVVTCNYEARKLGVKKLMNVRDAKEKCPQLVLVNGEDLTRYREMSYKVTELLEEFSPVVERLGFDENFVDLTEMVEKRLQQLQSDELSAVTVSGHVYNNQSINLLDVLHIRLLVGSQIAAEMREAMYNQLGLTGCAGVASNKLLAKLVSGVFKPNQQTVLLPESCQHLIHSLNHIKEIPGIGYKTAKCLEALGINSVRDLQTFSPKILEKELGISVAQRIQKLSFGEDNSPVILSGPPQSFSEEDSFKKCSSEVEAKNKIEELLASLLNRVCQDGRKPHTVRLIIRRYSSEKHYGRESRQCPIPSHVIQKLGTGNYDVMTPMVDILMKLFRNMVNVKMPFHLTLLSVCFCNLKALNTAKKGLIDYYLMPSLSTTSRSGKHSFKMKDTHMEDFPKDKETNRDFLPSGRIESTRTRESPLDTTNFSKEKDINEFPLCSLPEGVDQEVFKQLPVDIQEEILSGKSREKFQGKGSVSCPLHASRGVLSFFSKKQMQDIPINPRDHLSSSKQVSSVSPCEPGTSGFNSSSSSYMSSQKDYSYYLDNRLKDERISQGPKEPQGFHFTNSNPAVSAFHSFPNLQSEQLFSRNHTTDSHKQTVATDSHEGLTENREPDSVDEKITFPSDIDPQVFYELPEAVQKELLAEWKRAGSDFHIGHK
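Fluorescent replication assay read twice, at 0 min and 10 min after adding 50 nM (final) substrate. Enzyme (10 nM) and compounds were first incubated 15 min at room temperature; enzyme-free buffer wells were negative controls.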
POLK inh – DNA polymerase kappa (human) inhibition | Q9UBT6 | purified Pol kappa, fluorescent DNA synthesis assay, 10 min | Potency, µM (highest dose often 107 µM), actives largely listed as inhibitors | actives 0.53% (n = 400,000)
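Kinetic fluorescence screen: compound preincubated 15 min RT with 10 nM enzyme; 50 nM substrate (final) initiates; reads at 0/10 min.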
PI5P4K alpha inh – PI5P4K alpha (human) kinase inhibition | P48426 | PI5P4Kalpha enzyme, ADP-Glo luminescence, 60 min; stronger effect = lower value | max response, % | actives 1.2% (n = 330,000); active means max response of -50% or lower; inconclusive means between -30% and -50%; inactive means -30% or higher; further: value at the top dose of about 77 µM
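ADP-Glo luminescence end-point after a 60 min room-temperature kinase reaction. PI5P4Kalpha and substrate in HEPES pH 7.4 buffer with EGTA, 0.1% CHAPS and 5% DMSO; ATP at 5 microM final.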
POLB inh – DNA polymerase beta (human) inhibition | actives 1.3% (n = 340,000) | Potency, µM (top dose mostly 114 µM), actives largely listed as inhibitors | Pol beta primer extension/strand displacement, fluorescence kinetic | P06746 | AID 485314
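Values derive from four-parameter Hill fits of normalized kinetic data: reads at 0 and 10 min following addition of 50 nM substrate to 10 nM Pol beta preincubated 15 min with compound.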
WRN inhibitor – WRN helicase (human) inhibition; WRN helicase unwinding, fluorescent forked duplex, kinetic; actives 0.46% (n = 360,000); AID 651768; Potency, µM (series often up to 114 µM), most hits filed as inhibitors; further: nearly all actives have a fitted effect of over 55% in size
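Kinetic red-fluorescence monitoring (525/598 nm) tracks WRN helicase activity after 100 nM fluorophore-quencher forked duplex and 2 mM ATP are added to 20 nM enzyme pretreated 15 min at room temperature with compound.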
A number is an active result; i = inactive; ? = inconclusive; nt = no result shown; ! = repeats disagree; [ ] = dose if it differs, or a comment. Unless noted, the call rests on the fitted dose curve; in most records, active means well fitted curve in the direction sought with a large enough effect; inconclusive means small, poorly fitted or top-dose-only effect, or another doubt; inactive means no such curve, though single readings can be large; an effect the other way counts as inactive or inconclusive.

SMILES	POLH inh	Pol iota inh	POLK inh	PI5P4K alpha inh	POLB inh	WRN inhibitor
CC(C)CN(CC(C)C)c1ccc(/C=C/c2nc3ccccc3s2)cc1	nt	?	i	nt	nt	nt
Cc1coc2c1C(=O)C(=O)c1c-2ccc2c1CCCC2(C)C	89.1µM	?	?	-52.0	22.4µM	i[11.6 µM]
Cc1ccc(OCCn2nnc3sc4c(c3c2=O)CCC(C(C)(C)C)C4)cc1 (centres undefined)	nt	i	i	nt	22µM	nt
CC(C)CC1C(C#N)=C(N)SC(N)=C1C#N	i	?	i	nt	?	i
CCCn1c2ccccc2c2cnn(CC(=O)N(CCCOC)Cc3ccco3)c(=O)c21	i	i	i	nt	i	nt
Cc1nc2ccccc2n1CCc1nc2c3ccccc3nc(SCC(=O)Nc3ccc(C(C)C)cc3)n2n1	i	?	i	nt	i	nt
C=CCOc1ccc(/C=C\c2nc(O)c([N+](=O)[O-])c(=O)[nH]2)cc1OCC	20µM	?	i	-55.1	i	i[11.6 µM]
CCC1=C(c2ccc(C)cc2)S(=O)(=O)N=C1N1CCC(C(=O)Nc2ccccc2F)CC1	nt	i	i	nt	i	nt
O=C(N/N=C/c1ccc(-c2cccc([N+](=O)[O-])c2)o1)c1ccc([N+](=O)[O-])cc1	i	i	i	i	i	i
C=CCOc1ccc(-c2n[nH]c(=S)o2)cc1	i	i	i	-60	i	i
NC(=O)c1cc[n+](CC2=C(C(=O)O)N3C(=O)[C@@H](NC(=O)C(c4ccccc4)S(=O)(=O)[O-])[C@H]3SC2)cc1 (some centres undefined)	i	0.79µM	1µM	-97	i	nt
O=C(Cc1ccc(F)cc1)NC1CC(=O)N(c2ccccc2)C1 (centres undefined)	i	i	i	nt	i	nt
O=C(c1ccccc1Cl)N1CCCC(c2nc3c(nnn3Cc3ccc(F)cc3F)c(=O)[nH]2)C1 (centres undefined)	i	i	i	nt	i	nt
CC(C)c1nn2c(=O)cc(COC(=O)c3ccc(NC(=O)C4CCCCC4)cc3)nc2s1	79.4µM	i	i	nt	i	nt
CCCCN(CCCC)c1ccc(/C=C/c2ccnc3ccccc23)cc1	nt	i	i	nt	nt	nt
Cc1ccc2[nH]c(-c3ccccc3)cc(=O)c2c1	i	i	i	i	i	i
Cc1ccc2c(CC(=O)Nc3ccc(S(=O)(=O)N4CCCCC4)cc3)coc2c1C	i	i	i	nt	i	nt
CN1CCc2c(sc(NC(=O)c3cc4cc([N+](=O)[O-])ccc4s3)c2C(N)=O)C1	nt	nt	nt	nt	22µM	nt
Cc1ccc(-c2cc(C(=O)N3CCN(S(=O)(=O)c4ccc(Br)s4)CC3)[nH]n2)c(C)c1	i	i	i	nt	i	nt
Cc1cc(C)c2c(CC(=O)Nc3cc(C(F)(F)F)ccc3Cl)coc2c1	i	i	i	nt	i	nt
COc1ccc([N+](=O)[O-])cc1NC(=O)Nc1cccc(Cl)c1	?	i	i	i	i	i
Cc1coc2c1C(=O)C(=O)c1c-2ccc2c(C)cccc12	28.2µM	?	79.4µM	-56.1	20µM	i
COCCCNC(=O)Cn1c(=O)n(Cc2ccc(C(=O)NCc3ccc(C)cc3)cc2)c(=O)c2ccccc21	?	89µM	i	nt	?	nt
CCOc1cccc2cc(-c3nnc(Nc4ccc(F)c(Cl)c4)s3)c(=O)oc12	i	i	i	nt	i	nt
Cc1cc(Oc2ccccc2)nc(C#N)n1	nt	?	i	nt	nt	nt
SMILES	POLH inh	Pol iota inh	POLK inh	PI5P4K alpha inh	POLB inh	WRN inhibitor
CN(CC(=O)Nc1cccc(F)c1)C(=O)CSc1ccccc1F	i	?	i	?	44.7µM	i
O=C(O)c1cc2cc(Cl)cc(Cl)c2oc1=O	?	?	?	?	79µM	i
COC(=O)/C=C1\S/C(=N\N=C\CC(=O)OC)NC1=O	?	17.8µM	39.8µM	i	i	?
COc1ccccc1C(=O)NC(=O)CSc1nnc(SC)s1	i	i	i	i	nt	i
O=C(CCc1nc2sc3c(c2c(=O)[nH]1)CCCC3)Nc1cccc(Cl)c1	13µM	79µM	i	?	nt	i
CC(C)c1ccc(C(=O)CC2(O)C(=O)N(CCc3ccccc3)c3ccc(Cl)cc32)cc1 (centres undefined)	?	i	i	nt	i	nt
COc1ccc(N2Cc3cccc(C(=O)Nc4ccc(C)c(C)c4)c3C2=O)cc1	i	?	i	nt	11µM	nt
CCCCc1nnc(SCCSc2nnc(CCCC)n2N)n1N	i	89µM	i	i	i	i
CC(=O)c1ccc(NC(=S)N2CCN(c3ccccn3)CC2)cc1	89µM	i	i	i	i	i
Cc1cc(NC(=O)CN2CCC(C)CC2)nc2c1c(=O)oc1ccccc12	i	?	89µM	nt	i	nt
COc1ccccc1CNC(=O)CCC(=O)N1Cc2ccccc2Oc2ncccc21	i	i	i	nt	i	nt
Cc1nnc(SCC2=C(C(=O)O)N3C(=O)C(NC(=O)Cc4ccccc4)C3SC2)s1 (centres undefined)	22µM	?	?	i	nt	i
Cc1ccccc1C(=O)NCC(c1cccnc1)N1CCc2ccccc21 (centres undefined)	i	i	i	nt	i	nt
NC(=S)Nc1cccc(-c2n[nH]c(=S)o2)c1	i	i	i	i	i	i
Nc1ccc(C(=O)Nc2ccc3nc(-c4cccnc4)[nH]c3c2)cc1	i	i	?	i	39.8µM	i
O=C(NCc1ccc(Cl)cc1)c1ccc(NC(=O)N2CC3CCCN3c3ccccc32)cc1 (centres undefined)	i	i	i	nt	i	nt
COc1ccc(CC2NCCC3=CC(=O)CCC32)cc1O (centres undefined)	i	56µM	?	nt	nt	nt
CC[C@H](C)/C=C(C)/C=C/C(=O)Cc1cc(O)c(C)c(O)c1C=O	50µM	?	i	-57	?	i[11.6 µM]
CCc1ccccc1N1C(=O)N(Cc2ccc(C#N)cc2)c2ccccc2S1(=O)=O	i	i	i	nt	i	nt
Cc1ccccc1NS(=O)(=O)c1nnc(NC(=O)c2ccco2)s1	i	i	i	nt	i	nt
CC(=O)n1cc(N(C(=O)CCl)c2ccc([N+](=O)[O-])cc2)c2ccccc21	40µM	?	i	i	i	i
Cc1cc(=O)cc(C)n1-c1ccc2c(c1)nc(C)n2-c1ccccc1	i	?	i	nt	i	i
COc1ccc(NC(=O)c2sc3nc4n(c(=O)c3c2C)CCC4)c(OC)c1	i	i	i	nt	i	nt
Cc1ccnc(NS(=O)(=O)c2ccc(N3C(=O)c4ccccc4C3=O)cc2)n1	i	i	i	i	i	i
Cc1c(N=C2N=C(NC(=O)c3ccc(F)cc3)c3ccccc32)c(=O)n(-c2ccccc2)n1C	?	?	13µM	i	i	i
CCOc1ccccc1NC(=O)CN1C(=O)COc2ccc(S(=O)(=O)NC3CCCC3)cc21	i	i	i	nt	i	nt
CCOC(=O)c1ccc(NC(=O)CSc2nc3sc(C(=O)O)c(C)c3c(=O)[nH]2)cc1	i	i	i	-81	i	i
O=C(CSc1nc2nn(-c3ccccc3)c(=O)c-2c2n1CCCCC2)c1ccc(O)c(O)c1	1.8µM	2µM	4µM	-54	nt	2.8µM
